Assay outcomes as filed in PubChem.
Giardia kill = Small Molecules that selectively kill Giardia lamblia: qHTS; Giardia lamblia trophozoite viability; activity change, % at 7.66 µM, hits read low; actives 0.15% (n = 340,000); AID 540267, 2011; in the data active = activity change below about -80%; inconclusive = between about -30% and that limit;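 note: parasites exposed to compound for two days anaerobically before the ATP read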
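Viability, read as ATP luminescence: trophozoites at 100 cells/well, compound added, 48 hrs anaerobic at 37 deg C, then 15-30 min room-temperature development before reading.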
p53 reactivator = qHTS assay for re-activators of p53 using a Luc reporter; H1299 p53-A138V BP100-luciferase reporter, luminescence, 24 h; Potency, µM (top dose mostly 92.2 µM), actives largely listed as activators; actives 0.063% (n = 320,000); AID 504706, 2011; note: nearly all actives have a fitted effect of over 45% in size
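p53-null H1299 cells stably carrying temperature-sensitive p53-A138V and a BP100-luciferase reporter were pinned with compounds (4-point, 1:5 series) and held 24 hrs at 37 deg C. Luminescence was read 10 min after detection reagent.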
B2AR arrestin = qHTS assay of beta-arrestin-biased ligands of beta2-adrenergic receptor | Beta-2 adrenergic receptor (Homo sapiens), P07550 | beta-arrestin recruitment to beta2AR, cell-based reporter | Potency, µM (top dose mostly 46.1 µM), actives largely listed as activators | actives 0.02% (n = 330,000) | AID 492947, 2010; note: nearly all actives have a fitted effect of over 65% in size
Target sequence (P07550 whole entry, looked up): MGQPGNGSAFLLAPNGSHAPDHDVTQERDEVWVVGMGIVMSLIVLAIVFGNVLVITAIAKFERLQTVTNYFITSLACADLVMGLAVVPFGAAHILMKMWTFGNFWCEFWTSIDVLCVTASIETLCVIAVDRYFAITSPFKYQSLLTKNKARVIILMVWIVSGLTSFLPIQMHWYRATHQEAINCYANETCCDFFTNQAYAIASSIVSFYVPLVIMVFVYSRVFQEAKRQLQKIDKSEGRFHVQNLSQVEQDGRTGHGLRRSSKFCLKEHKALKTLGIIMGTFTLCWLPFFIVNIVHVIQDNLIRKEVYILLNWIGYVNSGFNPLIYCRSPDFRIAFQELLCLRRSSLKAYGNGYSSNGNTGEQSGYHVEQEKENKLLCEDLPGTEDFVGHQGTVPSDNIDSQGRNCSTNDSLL
ClpP mod = qHTS Assay for Activators of ClpP | purified B. subtilis ClpP, FRET peptide cleavage, 20 min | AID 651965, 2013 | Potency, µM (top dose mostly 57.5 µM) | ATP-dependent Clp protease proteolytic subunit (Bacillus subtilis (strain 168)), P80244 | actives 1.9% (n = 340,000); active = well fitted falling curve with a large enough effect; inconclusive = small, poorly fitted or top-dose-only effect; inactive = no such curve, though single readings can be large or run the other way; note: the source files actives as falling curves though it sought activators and does not explain the sign; nearly all actives have a fitted effect of over 65% in size
Target sequence (P80244 whole entry, looked up): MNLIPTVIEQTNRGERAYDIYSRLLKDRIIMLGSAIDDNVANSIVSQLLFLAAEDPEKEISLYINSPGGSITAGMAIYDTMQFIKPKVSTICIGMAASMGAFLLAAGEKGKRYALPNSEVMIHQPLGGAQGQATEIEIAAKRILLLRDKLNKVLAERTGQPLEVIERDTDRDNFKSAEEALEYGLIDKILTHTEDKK
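Purified B. subtilis ClpP, 10 microg/mL final in Tris/HCl pH8 with KCl, BSA, glycerol and Tween-20, cleaved an Abz/nitrotyrosine-quenched decapeptide. Fluorescence (ex 320, em 430) was read at 0 and 20 min at room temperature. Delta was normalized to 5.8 microM ADEP and DMSO/no-enzyme controls.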
uPA generation = qHTS for Inhibitors of Cell Surface uPA Generation. cell surface uPA generation assay, qHTS. Potency, µM (titrated, usually from 38.3 µM), hits mostly inhibitors. actives 0.31% (n = 330,000). AID 540303, 2011; active = well fitted inhibition curve with a large enough effect; inconclusive = small, poorly fitted or top-dose-only effect; inactive = no such curve, though single readings can be large or run the other way; tested in mouse RAW 264.7 cells; note: nearly all actives have a fitted effect of over 55% in size
Mito fusion yeast = qHTS Assay for Small Molecule Inhibitors of Mitochondrial Division or Activators of Mitochondrial Fusion; S. cerevisiae fusion-defective mutant growth rescue, CellTiterGlo 48 h; Potency, µM (top dose mostly 46.1 µM), hits mostly activators; actives 0.23% (n = 320,000); AID 485298, 2010; note: nearly all actives have a fitted effect of over 45% in size
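Luminescent cell viability in 1536-well qHTS format served as the measure of rescued growth in ts fusion-mutant S. cerevisiae cultured on non-fermentable YPEG for 48 hours at 37C.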
Of the large screens only hits and unclear results are named; the others gave an inactive call. Most compounds without a hit are left out; they make up all but 2.1% or so of the library. Unless noted, calls come from the whole dose curve; as a rule, active = well fitted curve in the direction sought with a large enough effect; inconclusive = small, poorly fitted or top-dose-only effect, or another doubt; inactive = no such curve, though single readings can be large; an effect the other way counts as inactive or inconclusive.

CCC(C)NC(=O)c1cn(-c2cccc(C)n2)cn1 (centres undefined)	ClpP mod 32µM
N#CCCSc1nc(N2CCOCC2)c2c(c1C#N)CCCC2	none
CCOc1ccc(C(=O)NCC(=O)OCc2c(F)cccc2Cl)cc1	ClpP mod 28.2µM
CN1CCc2c(sc3c2C(=O)NC(c2cn(Cc4ccccc4)c4ccccc24)N3)C1 (centres undefined)	ClpP mod 15.8µM
COC(=O)c1ccccc1NC(=O)c1ccc2c(c1)C(=O)N(Cc1ccco1)C2=O	ClpP mod 28µM (no result: p53 reactivator, B2AR arrestin, Mito fusion yeast)
COc1ccccc1NC(=O)C1=C(C)Nc2nc(SCc3ccccc3)nn2C1c1cccs1 (centres undefined)	none (no result: Giardia kill, p53 reactivator, B2AR arrestin, uPA generation, Mito fusion yeast)
CCOC(=O)c1cnn(-c2cccc(F)c2)c1C1CCNCC1	none (no result: Giardia kill, p53 reactivator, B2AR arrestin, uPA generation, Mito fusion yeast)
COc1cc(C(=O)Nc2cc3c4c(c2)CC(=O)N4CCC3)cc(OC)c1OC	ClpP mod 15.8µM
N=c1c(C(=O)NCc2ccco2)cc2c(=O)n3ccccc3nc2n1CCc1ccccc1	ClpP mod 28µM
CCN(Cc1ccccc1)C(=O)c1nc(-c2cccc(F)c2)n2c1CCCCC2	none (no result: Giardia kill, p53 reactivator, B2AR arrestin, uPA generation, Mito fusion yeast)
COc1ccc(CCNC(=O)c2cnc3ccc(C)cn3c2=O)cc1	none (no result: Giardia kill, p53 reactivator, B2AR arrestin, uPA generation, Mito fusion yeast)
CCc1cccc(C)c1NC(=O)C1CN(S(=O)(=O)c2ccccc2)CCN1S(=O)(=O)c1ccccc1 (centres undefined)	ClpP mod 25.1µM
COc1cc(C(=O)N2CCN(C(=O)c3cccc4ccccc34)CC2)cc(OC)c1OC	none (no result: ClpP mod)
Cc1nn2c3c(cnc2c1-c1ccc(F)cc1)C(=O)CC(c1ccccc1)C3 (centres undefined)	none (no result: Giardia kill, p53 reactivator, B2AR arrestin, uPA generation, Mito fusion yeast)
CCn1c(=O)cc(SCC(=O)NCCc2ccc(Cl)cc2)c2ccccc21	none (no result: Giardia kill, p53 reactivator, B2AR arrestin, uPA generation, Mito fusion yeast)
CC(=O)N1CCCc2cc(S(=O)(=O)N(C)CC(=O)Nc3cccc(Cl)c3C)ccc21	none (no result: Giardia kill, p53 reactivator, B2AR arrestin, uPA generation, Mito fusion yeast)
CSc1nnc(-c2sc3cc(C(F)(F)F)cnc3c2-c2ccccn2)n1C	ClpP mod 28µM
COc1ccccc1C(=O)Nc1c(C(=O)c2ccccc2)oc2ccccc12	none (no result: Giardia kill, p53 reactivator, B2AR arrestin, uPA generation, Mito fusion yeast)
CCCCNCCOCCOc1ccc(F)cc1	ClpP mod 3.2µM
COc1ccc(C(=O)NCCn2cc(SCc3ccc(C(F)(F)F)cc3)c3ccccc32)cc1OC	none (no result: Giardia kill, p53 reactivator, B2AR arrestin, uPA generation, Mito fusion yeast)
O=c1c2c(nc3c(-c4cccc5ccccc45)c[nH]n13)CCC2	ClpP mod 11µM
O=C1CC(c2ccc(F)cc2)c2cc3c(cc2N1)CCC3 (centres undefined)	p53 reactivator inconclusive, Mito fusion yeast 11µM
COC(=O)c1[nH]c2cccc(OC)c2c1NC(=O)CN(C)CC1OCCO1	ClpP mod 31.6µM
Cc1ccc(-n2c(=O)c3c(C)c(C(=O)N(C)C)sc3n(CC(=O)N(C)c3ccccc3)c2=O)cc1C	none (no result: Giardia kill, p53 reactivator, B2AR arrestin, uPA generation, Mito fusion yeast)
COc1cccc(N/C=C/C(=O)c2ccc(C)cc2)c1	uPA generation 8.9µM
O=C1c2cccc3cccc(c23)C(=O)N1CC1CCN(S(=O)(=O)c2ccccc2)CC1	none (no result: p53 reactivator, B2AR arrestin, ClpP mod, Mito fusion yeast)
COc1ccc(Cl)cc1NC(=O)Cn1c(=O)n(-c2ccc(C)cc2)c(=O)c2ccc(C(=O)NCc3ccccc3Cl)cc21	none (no result: Giardia kill, p53 reactivator, B2AR arrestin, uPA generation, Mito fusion yeast)
Cc1nn(C(C)(C)C)c(C)c1/C=N/OC(=O)Nc1ccc(Cl)c(Cl)c1	none
COc1ccc(-c2c3c(=O)n(C)c(=O)n(C)c3cn2C2CCCCC2)cc1	ClpP mod 16µM
CCCCn1c(O)c(N=Nc2ccccc2O)c2ccccc21	p53 reactivator 39.8µM
O=c1c2c3c(sc2nc(NCCO)n1CCc1ccccc1)CCCCC3	uPA generation inconclusive, Mito fusion yeast 20µM
COc1ccc(-n2c(=O)c3c4c(sc3n(Cc3ccc(C)cc3C)c2=O)CCC4)c(OC)c1	none (no result: Giardia kill, p53 reactivator, B2AR arrestin, uPA generation, Mito fusion yeast)
COC(=O)Cc1ccc2sc(-c3ccccc3)nc2c1	Giardia kill inconclusive, p53 reactivator inconclusive, ClpP mod 28.2µM
COc1ccc(NC(=O)c2ccco2)cc1NC(=O)COc1ccccc1Cl	none (no result: Giardia kill, p53 reactivator, B2AR arrestin, uPA generation, Mito fusion yeast)
O=C1CCCN1CCC(=O)N1CCCC(Nc2ccc(F)c(F)c2)C1 (centres undefined)	none (no result: ClpP mod)
O=C(Nc1ccc(OC(F)(F)F)cc1)Nc1cccc([N+](=O)[O-])c1	p53 reactivator 35.5µM
